Eight compounds from PubChem BioAssay (Tox21) can be followed below.

Each structure is given as a SMILES string. “And” between values parts separate entries of the source, which are not always exact repeats. Equal entries are not always repeated. A number with no mark means an inactive call. Inconclusive results are not listed. The source made the active and inactive calls. Unless noted, the call rests on the fitted dose curve; in most records, active means well fitted curve in the direction sought with a large enough effect in the repeat runs; inconclusive means weak or mixed curves; inactive means no such curve, though single readings can be large; an effect the other way counts as inactive or inconclusive.

The nature of test [1]: qHTS assay to identify small molecule agonists of the estrogen receptor alpha (ER-alpha) signaling pathway in the presence of an antagonist - cell viability counter screen (AID 1259386). Further: series mostly up to about 92 µM; nearly all actives have a fitted effect of over 30% in size. An outline of the steps:
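Compounds tested at 15 concentrations for 22 h at 37C alongside 10.0nM (final) ICI-182,780 antagonist, in VM7Luc4E2 cells grown in phenol red-free, charcoal-stripped medium. Viability read by CellTiter-Fluor fluorescence after 1 h reagent incubation.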

The nature of test [2]: qHTS assay to identify small molecule antagonists of the progesterone receptor (PR) signaling pathway - cell viability counter screen (AID 1346798). Further: series mostly up to about 92 µM; nearly all actives have a fitted effect of over 50% in size. In short, it runs like this:
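PR-UAS-bla HEK293T cells, 3,000/well in 2% charcoal-stripped FBS medium, dosed with compounds plus R5020 agonist and incubated 16 h at 37C. Viability then measured in the same wells by CellTiter-Glo luminescence after 30 min at RT.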
In general terms: Quantitative high-throughput screening tests each substance at several concentrations.

Test [3] in a line: qHTS assay to identify small molecule agonists of the progesterone receptor (PR) signaling pathway - cell viability counter screen (AID 1346799; calls by dose curve; further: nearly all actives have a fitted effect of over 45% in size; further: potency means the concentration at half of the fitted maximal effect). An outline of the steps: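 Counter screen in the PR-UAS-bla HEK293T wells (2% charcoal-stripped FBS, 16 h compound exposure at 37 C) after the bla read. CellTiter-Glo added, 30 min at room temperature, luminescence read as cell viability.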

Test [4] can be described thus: qHTS assay to identify small molecule antagonists of the TGF-beta/Smad signaling pathway - cell viability counter screen (AID 1346824). Further: nearly all actives have a fitted effect of over 50% in size. An outline of the steps: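 Cytotoxicity counter-screen run in the same wells as the beta-lactamase Smad reporter read: CellTiter-Glo luminescence after 30 min at room temperature. HEK 293T SBE-bla cells had 5 hr compound exposure at 37 C with TGF-beta1 (0.25 ng/mL stock).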

A short description of test [5]: qHTS assay to identify small molecule agonists of the TGF-beta/Smad signaling pathway - cell viability counter screen (AID 1346829). Further: top concentration of the series differs between compounds; nearly all actives have a fitted effect of over 45% in size. An outline of the steps:
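Cytotoxicity counter screen: CellTiter-Glo luminescence (30 min, room temperature) measured in the SBE-bla HEK 293T reporter wells after 5 hr compound treatment at 37 C and the 2 hr substrate step.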

Test [6] deals with Thyrotropin-releasing hormone receptor (Homo sapiens) (UniProt P34981). The test can be described thus: qHTS assay to identify small molecule antagonists of the thyrotropin-releasing hormone receptor (TRHR) signaling pathway (AID 1346877; active means well fitted inhibition curve with a large enough effect in the repeat runs, not every such curve was filed as active; further: series mostly up to about 51 µM). In short, it runs like this: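 Antagonist mode: after a 5 min room-temperature compound exposure, cells were stimulated with 1 nM (final) TRH. Dye-loaded TRHR-HEK293 cells were used, and calcium-dependent fluorescence was followed for 3 min, with 15-point titrations run in triplicate.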

The target is the same in test [7]. As to the kind of experiment: qHTS assay to identify small molecule agonists of the thyrotropin-releasing hormone receptor (TRHR) signaling pathway (AID 1346891; calls by dose curve; further: series mostly up to about 58 µM). An outline of the steps:
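HEK293 cells expressing TRHR plated 18 h at 37 C/5% CO2, calcium dye-loaded 2 h at 37 C, then compound added (agonist mode); kinetic calcium fluorescence read 3 min at 1 s intervals; 15 concentrations in triplicate.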

Test [8] is described as follows: Human pregnane X receptor (PXR) small molecule agonists, qHTS cell viability counter screen (AID 1346977). Further: nearly all actives have a fitted effect of over 50% in size. Further: potency means the concentration at half of the fitted maximal effect. An outline of the steps:
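PXR-Luc HepG2 cells (2,000/well, 5% charcoal-stripped FBS) preincubated 5 hr, then exposed to compounds 24 hr at 37 C. Viability read in the same wells by CellTiter-Fluor fluorescence, reagent added at 23 hr, 1 hr incubation.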

The target of test [9] is Nuclear receptor subfamily 1 group I member 2 (Homo sapiens) (UniProt O75469). The test can be described thus: Human pregnane X receptor (PXR) small molecule agonists, qHTS assay (AID 1346982). Further: nearly all actives have a fitted effect of over 35% in size. Further: potency means the concentration at half of the fitted maximal effect. In short, it runs like this:
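Agonist mode: luminescence from ONE-Glo after 24 h compound exposure at 37C in HepG2 cells carrying hPXR-responsive CYP3A4 luciferase, plated in charcoal-stripped serum medium 5 h beforehand.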

Test [10] concerns the target Nuclear receptor subfamily 1 group I member 2 (Rattus norvegicus) (UniProt Q9R1A7). As to the kind of experiment: Rat pregnane X receptor (rPXR) activation by small molecules, qHTS assay (AID 1346983). Further: nearly all actives have a fitted effect of over 20% in size. To be noted: rPXR luciferase reporter cells, One-Glo luminescence, 24 h; max activation: active compounds read high. An outline of the steps:
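Luminescent readout (One-Glo luciferase, 30 min room temperature) followed 24 hr compound treatment at 37 C of rPXR cells plated 2,000 per well and preincubated 5hr; qHTS format with compounds delivered in DMSO.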

Test [11] addresses Nuclear receptor subfamily 1 group I member 2 (Homo sapiens) (UniProt O75469). The test can be described thus: CYP3A4 induction through human pregnane X receptor (PXR) by small molecules, qHTS assay (AID 1346984). Further: nearly all actives have a fitted effect of over 40% in size. An outline of the steps:
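Read-out is luminescence after One-Glo addition, following a 3 hr, 37C incubation with Luciferin-IPA CYP3A4 substrate (3uM final). Before that, compounds were on DPX-2 cells (HepG2 co-transfected with PXR element plus CYP3A4-promoter luciferase) for 24 hr at 37C.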

The target is the same in test [12]. The test can be described thus: Human pregnane X receptor (PXR) activation by small molecules, qHTS assay (AID 1346985). Further: nearly all actives have a fitted effect of over 40% in size. In short, it runs like this: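 DPX-2 cells (HepG2 co-transfected with a PXR response element and a CYP3A4-promoter luciferase construct) were seeded at 2,000 per well, rested 5 hr at 37C, then exposed to DMSO-dissolved compounds for 24 hr. Activation was read as luciferase luminescence.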

The target in test [13] is Cytochrome P450 2D6 (Homo sapiens) (UniProt P10635). The test can be described thus: Cytochrome P450 Family 2 Subfamily D Member 6 (CYP2D6) small molecule antagonists: luciferase reporter qHTS assay (AID 1671196). Further: nearly all actives have a fitted effect of over 50% in size. Further: potency means the concentration at half of the fitted maximal effect. An outline of the steps: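 CYP2D6 activity was followed as luminescence from its luciferin product after a 1 h NADPH-driven reaction at room temperature. Enzyme-substrate mix and compound were pre-incubated for 10 min, and the signal was read 20 min after adding detection reagent.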
A general note: A reporter such as luciferase makes a cellular process visible.

For test [14], the target named is Progesterone receptor (Homo sapiens) (UniProt P06401). The test can be described thus: qHTS assay to identify small molecule antagonists of the progesterone receptor (PR) signaling pathway (AID 1346795; active means well fitted inhibition curve with a large enough effect in the signal ratio in the repeat runs, not every such curve was filed as active; the % refers to the signal ratio; further: potency means the concentration at half of the fitted maximal effect). An outline of the steps:
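PR-UAS-bla HEK293T cells with beta-lactamase reporter under UAS control, in 2% charcoal-stripped FBS, treated with compounds plus 1 nM promegestone (R5020, final) for 16 hr at 37C. Read-out: FRET beta-lactamase substrate fluorescence after 2 hr at room temperature.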

Test [15] is described as follows: qHTS assay to identify small molecule agonists of the TGF-beta/Smad signaling pathway (AID 1346859; active means well fitted activation curve with a large enough effect in the signal ratio in the repeat runs, not every such curve was filed as active; the % refers to the signal ratio; further: series mostly up to about 77 µM). In short, it runs like this:
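SBE-bla HEK293T cells plated overnight, then compound exposure for 5 h at 37 C. Beta-lactamase reporter read with LiveBLAzer B/G FRET substrate after 2 h at room temperature, fluorescence at 405 nm excitation, 460/530 nm emission.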

Test [16] is described as follows: Caspase-3/7 induction in HepG2 cells by small molecules, qHTS assay (AID 1346978). Further: nearly all actives have a fitted effect of over 15% in size. In short, it runs like this:
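Caspase-3/7 induction was measured by Caspase-Glo 3/7 luminescence (30 min, room temperature) after a 17 hr compound exposure of wild-type HepG2 cells seeded at 2,000 per well and pre-incubated 5 hr.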

Test [17] is described as follows: Caspase-3/7 induction in CHO-K1 cells by small molecules, qHTS assay (AID 1346980). Further: nearly all actives have a fitted effect of over 15% in size. In short, it runs like this: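 Luminescent Caspase-Glo 3/7 read (30min, room temperature) quantified apoptosis induction. Cells were wild-type CHO-K1, treated with compound for 17hr at 37 C and 5% CO2.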
Test [18] in a line: Caspase-3/7 induction in HepG2 cells by small molecules, qHTS cell viability counter screen (AID 1346981). Further: nearly all actives have a fitted effect of over 30% in size. Further: potency means the concentration at half of the fitted maximal effect. An outline of the steps: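 CellTiter-Fluor fluorescence measured viability in the same wells used for Caspase-Glo 3/7. HepG2 (wild type) at 2,000 cells/well were pre-incubated 5 hr, dosed, and given reagent at 16 hr, with 1 hr further at 37C.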
The target in test [19] is Progesterone receptor (Homo sapiens) (UniProt P06401). As to the kind of experiment: qHTS assay to identify small molecule agonists of the progesterone receptor (PR) signaling pathway (AID 1346784; calls by dose curve; further: nearly all actives have a fitted effect of over 30% in size). In short, it runs like this:
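PR-UAS-bla HEK 293T cells (beta-lactamase reporter under UAS) in 2% charcoal-stripped FBS, dosed with 23 nL compound after 6 hr, incubated 16hr at 37C. LiveBLAzer B/G FRET substrate added, fluorescence read after 2 hours.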

A short description of test [20]: Caspase-3/7 induction in CHO-K1 cells by small molecules, qHTS cell viability counter screen (AID 1346979). Further: nearly all actives have a fitted effect of over 35% in size. Further: potency means the concentration at half of the fitted maximal effect. In short, it runs like this:
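Wild-type CHO-K1 cells (1,500/well) treated with compound after 5 h plating; after 16 h at 37C, viability read as CellTiter-Fluor fluorescence following 1 h reagent incubation, in the same wells as the caspase read.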
On the % scale 0 is the no-effect control and ±100 the full control effect.

Chain of Progesterone receptor (Homo sapiens) (P06401 whole entry, looked up): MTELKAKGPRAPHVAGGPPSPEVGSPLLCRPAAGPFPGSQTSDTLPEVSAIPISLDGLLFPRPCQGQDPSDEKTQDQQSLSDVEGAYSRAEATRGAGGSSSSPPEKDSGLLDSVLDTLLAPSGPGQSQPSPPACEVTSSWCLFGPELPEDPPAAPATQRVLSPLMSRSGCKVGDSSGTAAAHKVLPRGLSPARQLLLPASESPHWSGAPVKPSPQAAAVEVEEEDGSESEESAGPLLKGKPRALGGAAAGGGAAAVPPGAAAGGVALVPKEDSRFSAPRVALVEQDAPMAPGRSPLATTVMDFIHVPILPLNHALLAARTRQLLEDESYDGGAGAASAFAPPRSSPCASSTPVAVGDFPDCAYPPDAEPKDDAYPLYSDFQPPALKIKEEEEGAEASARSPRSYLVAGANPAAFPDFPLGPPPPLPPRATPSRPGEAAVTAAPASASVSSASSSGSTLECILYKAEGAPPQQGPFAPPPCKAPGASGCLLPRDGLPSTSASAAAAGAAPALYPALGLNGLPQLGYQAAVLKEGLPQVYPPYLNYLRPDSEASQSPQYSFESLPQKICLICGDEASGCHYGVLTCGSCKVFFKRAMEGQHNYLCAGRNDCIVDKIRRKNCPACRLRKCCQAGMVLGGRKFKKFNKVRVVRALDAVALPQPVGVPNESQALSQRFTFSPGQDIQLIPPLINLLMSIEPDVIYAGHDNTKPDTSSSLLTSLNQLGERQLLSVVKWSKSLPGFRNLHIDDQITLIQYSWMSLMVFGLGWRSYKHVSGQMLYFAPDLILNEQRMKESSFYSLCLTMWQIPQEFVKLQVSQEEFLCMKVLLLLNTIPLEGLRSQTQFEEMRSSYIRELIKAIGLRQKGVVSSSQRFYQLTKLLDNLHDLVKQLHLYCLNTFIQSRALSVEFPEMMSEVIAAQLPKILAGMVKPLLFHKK
Chain of Thyrotropin-releasing hormone receptor (Homo sapiens) (P34981 whole entry, looked up): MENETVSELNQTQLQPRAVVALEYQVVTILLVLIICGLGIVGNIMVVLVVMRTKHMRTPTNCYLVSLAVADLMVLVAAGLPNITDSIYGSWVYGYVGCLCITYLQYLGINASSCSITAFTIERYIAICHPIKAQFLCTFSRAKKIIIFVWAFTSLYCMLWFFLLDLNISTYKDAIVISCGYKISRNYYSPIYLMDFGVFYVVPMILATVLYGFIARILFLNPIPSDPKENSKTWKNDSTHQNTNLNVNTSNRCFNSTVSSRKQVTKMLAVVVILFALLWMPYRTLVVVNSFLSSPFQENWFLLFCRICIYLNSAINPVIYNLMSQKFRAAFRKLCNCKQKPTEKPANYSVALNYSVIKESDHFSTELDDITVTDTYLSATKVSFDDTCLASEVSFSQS
Chain of Nuclear receptor subfamily 1 group I member 2 (Homo sapiens) (O75469 whole entry, looked up): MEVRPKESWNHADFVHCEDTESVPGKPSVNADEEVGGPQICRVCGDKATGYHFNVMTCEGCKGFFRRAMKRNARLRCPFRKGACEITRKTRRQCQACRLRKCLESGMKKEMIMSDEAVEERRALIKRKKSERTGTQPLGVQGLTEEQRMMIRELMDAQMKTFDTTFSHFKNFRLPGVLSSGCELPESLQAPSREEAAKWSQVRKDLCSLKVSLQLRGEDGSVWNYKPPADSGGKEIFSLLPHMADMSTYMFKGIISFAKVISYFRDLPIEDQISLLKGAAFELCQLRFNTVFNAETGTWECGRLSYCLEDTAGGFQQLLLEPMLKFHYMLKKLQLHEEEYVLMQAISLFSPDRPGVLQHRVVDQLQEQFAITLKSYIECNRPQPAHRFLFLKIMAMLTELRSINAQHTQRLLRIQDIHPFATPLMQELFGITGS
Chain of Nuclear receptor subfamily 1 group I member 2 (Rattus norvegicus) (Q9R1A7 whole entry, looked up): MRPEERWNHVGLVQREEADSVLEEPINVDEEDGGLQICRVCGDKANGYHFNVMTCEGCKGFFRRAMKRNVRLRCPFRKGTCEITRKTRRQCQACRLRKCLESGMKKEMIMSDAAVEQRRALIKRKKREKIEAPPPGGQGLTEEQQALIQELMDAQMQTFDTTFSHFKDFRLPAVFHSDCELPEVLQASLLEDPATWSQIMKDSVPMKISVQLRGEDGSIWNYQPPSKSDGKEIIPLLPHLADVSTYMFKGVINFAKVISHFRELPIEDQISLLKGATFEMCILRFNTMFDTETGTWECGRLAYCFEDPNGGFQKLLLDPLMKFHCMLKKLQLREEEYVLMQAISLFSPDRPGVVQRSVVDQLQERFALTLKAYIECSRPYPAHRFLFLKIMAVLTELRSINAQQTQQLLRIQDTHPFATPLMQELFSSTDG
Chain of Cytochrome P450 2D6 (Homo sapiens) (P10635 whole entry, looked up): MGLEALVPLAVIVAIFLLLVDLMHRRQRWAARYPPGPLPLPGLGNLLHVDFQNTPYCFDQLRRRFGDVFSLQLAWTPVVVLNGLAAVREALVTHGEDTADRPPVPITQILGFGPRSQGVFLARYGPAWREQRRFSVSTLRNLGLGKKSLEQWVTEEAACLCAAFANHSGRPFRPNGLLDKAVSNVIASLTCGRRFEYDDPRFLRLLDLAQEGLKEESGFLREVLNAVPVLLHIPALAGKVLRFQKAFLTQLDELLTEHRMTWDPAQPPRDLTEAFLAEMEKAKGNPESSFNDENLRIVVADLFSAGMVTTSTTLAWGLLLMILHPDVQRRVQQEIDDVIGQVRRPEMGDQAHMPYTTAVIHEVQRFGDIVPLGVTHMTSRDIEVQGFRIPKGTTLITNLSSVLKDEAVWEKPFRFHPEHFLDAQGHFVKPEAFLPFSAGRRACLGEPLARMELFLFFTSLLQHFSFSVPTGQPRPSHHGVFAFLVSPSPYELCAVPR

For `C[C@H](CCC(=O)O)[C@H]1CC[C@H]2[C@@H]3[C@H](O)C[C@@H]4C[C@H](O)CC[C@]4(C)[C@H]3CC[C@]12C`, the Potency result in test [1], in [2], in [3], in test [4], in test [5] and in test [7] was “inactive” each time. In addition, the Potency result in test [8], in test [9], in test [11] and in test [12] was “inactive” each time. Further, the call in [6] was inactive. Also, the max activation in test [10] is -0.524%. Besides, the Potency in test [13] is 56.6 µM (active).

Turning to `CCCCCCCCCCCCC(=O)O`, the Potency result in test [1], in [14], in test [4], in [5], in test [7] and in [8] was “inactive” throughout. The Potency result in [17], in [18] and in test [13] was “inactive” throughout. Besides, in test [3], the Potency was 19.4 µM (active). Further, the result in test [15], in test [6] and in [16] was inactive.

`Oc1ccc(Sc2ccc(O)cc2)cc1`: the Potency result in [1], in test [4], in [7], in [8], in test [17] and in test [18] was “inactive” in each case. Also, the Potency in [14] was 18.1 µM (active); in test [9] it was 51 µM (active); in [13], 33.3 µM (active). The call in test [15] and in test [6] was inactive.

With `CC(=O)Nc1ccc(/C=N/NC(N)=S)cc1`, the compound was called inactive in test [19], in [15] and in test [16]. Besides, the Potency result in test [14], in test [2], in [3], in test [4], in test [5] and in test [8] was “inactive” throughout. Further, the Potency result in test [20], in test [17], in [18], in test [9], in [11] and in [12] was “inactive” throughout. The Potency entry in test [13] is “inactive”. Also, in test [10], the max activation is -4.57% and -9.49%.

For the compound `CC(C)CCCC(C)CCO` (configuration not stated), the Potency entry in test [1], in test [2], in test [3], in test [4], in test [5] and in [7] was “inactive” each time. Moreover, the Potency result in test [8], in test [20], in test [17], in test [18], in test [9] and in test [13] was “inactive” in each case. Further, the outcome in test [15], in test [6] and in test [16] was inactive.

Regarding `Cc1cc(C)c(S(=O)(=O)O)cc1N=Nc1cc(S(=O)(=O)O)c2ccccc2c1O`, the compound was classed as inactive in test [19], in test [15], in test [6] and in test [16]. Besides, the Potency result in [14], in test [2], in test [3], in [4], in test [7] and in test [17] was “inactive” each time. Further, the Potency result in [9] is “inactive”. The Potency in test [8] was 24.3 µM (active); in test [20], 30.6 µM (active); in test [18], 34.4 µM (active).

As to `CC(=O)O[C@H]1C[C@@H]2CC[C@@H]3[C@H](CC[C@@]4(C)[C@H]3C[C@H]([N+]3(C)CCCCC3)[C@@H]4OC(C)=O)[C@@]2(C)C[C@@H]1N1CCCCC1`, the compound was called inactive in test [19], in test [15], in [6] and in test [16]. Besides, the Potency result in [14], in [2], in test [3], in [4], in test [5] and in test [7] was “inactive” each time. In addition, the Potency result in test [8], in [20], in test [17], in test [18], in test [9] and in test [11] was “inactive” in each case. In test [12], the Potency entry is “inactive”. In addition, the max activation in test [10] was -3.12%.

Regarding `CC(C)(Oc1ccc(Cl)cc1)C(=O)OCCCOC(=O)C(C)(C)Oc1ccc(Cl)cc1`, the compound was called inactive in [19], in test [15], in test [6] and in [16]. The Potency entry in test [14], in test [2], in test [3], in test [4], in test [5] and in test [7] was “inactive” each time. Also, the Potency entry in test [8], in [20], in test [17], in test [18], in [9] and in [13] was “inactive” throughout.
